About 83,000 compounds went through this panel and 20% of them were active in at least one assay; those are over-represented in the sample as a whole.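 Treatment: one concentration, 48 hours, 96-well format. Scoring: percent growth, with anything below 10 considered active.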 Values without a mark were called inactive. Active and inactive are the calls of the source.
test system: HL-60(TB) leukemia; test: NCI-60 one-dose screen, 48 h (100 = growth as untreated, 0 = no growth, -100 = all killed); conditions: 10 µM unless noted

Row | SMILES | growth
1 | S=C1CC(=S)NC(=S)N1 | 131%
2 | CCN(CC)C12CCCCC1(C)C(C#N)(C#N)C(C#N)=C(N)O2 (stereo not given) | 72.5%
3 | CCCCSc1ccc2nc(-c3ccc(OCCCN=C(N)N)cc3)cn2c1 | 41.1%
4 | Cc1nn(-c2ccccc2)cc1/C=C1\SC(N2CCCCC2)=NC1=O | 93%
5 | COc1cc2c(cc1OCCCCCOc1ccc(-n3c(C)nc4ccccc4c3=O)cc1)N=C[C@@H]1CCCN1C2=O | -33.8% (active)
6 | CCOc1ccc(NC(=O)Nc2cc(C(C)C)ccc2C)cc1 | 95.2%
7 | COc1ccccc1CNc1c2ccccc2nc2ccccc12 | 44.8%
8 | COc1ccc(NC2=C(Sc3nc(C)cc(C)n3)C(=O)N(Cc3ccccc3)C2=O)cc1Cl | 58.8% [30 µM]
9 | C=C1CC2(OC1=O)C(=O)N(C)c1ccc(I)cc12 (stereo not given) | -56.5% (active)
10 | S=c1n(CNc2ccc(Cl)nn2)nc(-c2cc(Cl)cc(Cl)c2Cl)n1/N=C/c1ccc(Cl)cc1 | 3.47% (active)
11 | FC(F)(F)c1cccc(CNC2CCN(CCc3ccccc3)CC2)c1 | 46.2%
12 | CN(CCOc1ccc(CC2SC(=O)NC2=O)cc1)c1ccccn1 (stereo not given) | 128%
13 | COc1cc(-c2c3c(cn2S(=O)(=O)c2ccccc2)-c2nc(N)sc2CC3)cc(OC)c1OC | 13.2%
14 | N#Cc1c(-c2ccc(F)cc2)nc(N=Nc2c(O)[nH]c3ccccc23)nc1N1CCOCC1 | 101%
15 | C=CCSSC1N=CNc2nc[nH]c21 (stereo not given) | 32%
16 | O=C(/C=C/c1cccc([N+](=O)[O-])c1)c1ccc(Nc2nc(N3CCCCC3)nc(N3CCCCC3)n2)cc1 | 79.4%
17 | COc1cc2cc(CN3CCN(c4nccc(-c5ccc6ccccc6c5)n4)CC3)c(=O)[nH]c2cc1OC | 9.75% (active)
18 | O=C(NC1CCN(Cc2ccccc2)CC1)c1cc(C(=O)NC2CCN(Cc3ccccc3)CC2)cc(C(=O)NC2CCN(Cc3ccccc3)CC2)c1 | 64.3%
19 | O=C1c2cccc3c(-c4ccc5c(c4)ncn5C4CCCCC4)ccc(c23)C(=O)N1CCO | 103%
20 | Clc1ccc2sc(-c3ccccc3)nc2c1 | 86.2%

Row | SMILES | growth
21 | CCN1CCN(c2ccc(Nc3ncnc4c3nnn4CCc3cc(OC)cc(OC)c3)cc2)CC1 | 87.8%
22 | Cc1n(Cc2ccc3ccccc3c2)cc[n+]1Cc1ccc2ccccc2c1 | -38.1% (active)
23 | COc1ccc(Cn2nc(-c3ccccc3)c3c2CCc2cnoc2-3)cc1 | 69.4%
24 | CCn1cc(-c2cc(-c3ccc(Cl)cc3)nc(N)n2)c(-c2ccc(Br)cc2)n1 | 77.7%
25 | Cc1ccc(-c2nc(SCC(=O)N3CCN(c4cc5c(cc4F)c(=O)c(C(=O)O)cn5C4CC4)CC3)nc(Cl)c2C#N)cc1 | 101%
26 | CCN(CC)CC[n+]1cc2cc(OC)c(OC)cc2c2ccc3cc4c(cc3c21)OCO4 | -33.5% (active)
27 | c1ccc(-c2nc(N3CCOCC3)c3c4c(sc3n2)CCCCC4)nc1 | 79.2%
28 | C[C@@H](C(=O)O)c1ccc2c3cc(Cl)ccc3n(Cc3cc(=O)oc4ccc(Cl)cc34)c2c1 | 89.9%
29 | CCOC(=O)c1ccc2c(c1)c1c(C)c3cnccc3c(C)c1n2C | -18.8% (active)
30 | NNC(=O)CSc1nc2scc(-c3ccccc3)c2c(=O)n1-c1ccccc1 | 84%
31 | CC[C@H](Nc1nc(N)nc(C)c1C#N)c1nc2cccc(NCCCCCC(=O)NO)c2c(=O)n1-c1ccccc1 | 39.7%
32 | CN1/C(=C\C=C\C2=[N+](C)c3ccccc3C2(C)C)C(C)(C)c2ccccc21 | -22.5% (active)
33 | Cc1c(C(=O)Nc2nc(-c3ccccc3)cs2)nnn1-c1cccc2ccccc12 | 54.4% [50 µM]
34 | COc1c(Cl)ccc2c(-c3nc4cc(Cl)c(F)cc4s3)cc(=O)oc12 | -18.1% (active)
35 | CCCCCCCCN(CCCCCCCC)C(=N)c1ccnc2ccccc12 | -68.5% (active)
36 | O=C1NC(=O)/C(=C\c2ccco2)S1 | 74.2%
37 | COc1ccc(/C=C/C(=O)Nc2cc(/C=C\c3cc(OC)c(OC)c(OC)c3)cc(OC)c2OC)cc1OC | -38.1% (active)
38 | CCCCCCCCCCCCNCCCc1ccccc1 | 32.3%
39 | CC(C)COC(=O)NC(C)(C)C | 85.2%
40 | COc1ccc(NC(=O)c2ccc3c(c2)nc(-c2ccc(Cl)cc2)n3-c2cc(C(C)(C)C)[nH]n2)cc1 | 96.8%

Source: PubChem BioAssay (NCI)
